Data taken from ChEMBL document CHEMBL1157539, “Thousands of chemical starting points for antimalarial lead identification” (Nature, 2010).

System: Plasmodium falciparum
Assay: GSK_TCMDC: Inhibition of Plasmodium falciparum Dd2 in whole red blood cells, using parasite LDH activity as an index of growth. Test compounds present at 2uM
Format: functional

| SMILES | Inhibition [%] |
| --- | --- |
| COc1ccc(NC(=O)CCNc2ccnc(NCCc3ccc(F)cc3)n2)cc1.O=C(O)C(F)(F)F | 5 |
| O=C(NC1CCCCC1)c1csc(C2CCCN(C(=O)c3ccc(O)c(-c4cccc(C(F)(F)F)c4)c3)C2)n1 (centres undefined) | 85 |
| COc1ccc(Oc2cnc(N)nc2N)c(C(C)C)c1 | 0 |
| Cc1cc(CN2CC[C@H](NC(=O)c3ccc(Cl)c(Cl)c3)C2)ccc1OCCN1CCCC1.O=C(O)C(F)(F)F | 92 |
| O=C(CCn1c2ccccc2c2ccccc21)NN=Cc1ccco1 | 0 |

System: HepG2
Assay: GSK_TCMDC: Percent inhibition of human HepG2 cell line. Test compounds present at 10uM.
Format: functional

| SMILES | Inhibition [%] |
| --- | --- |
| COc1cc(C)nc2ccc(NC(=O)c3ccc(C(=O)Nc4ccc5nc(C)cc(OC)c5c4)cc3)cc12 | 27 |
| Cc1cnc(NCC2CCCCC2)nc1N[C@@H](CO)C(=O)Nc1ccccc1.O=C(O)C(F)(F)F | 0 |
| Cc1cccc(CNc2nc(C)cc(N[C@@H](Cc3ccccc3)C(=O)NCc3cccc(F)c3)n2)c1.O=C(O)C(F)(F)F | 39 |
| CC(C)C[C@H](NC(=O)c1cc(-c2ccc(C(C)(C)C)cc2)no1)C(=O)O.CC(C)C[C@H](NC(=O)c1conc1-c1ccc(C(C)(C)C)cc1)C(=O)O | 3 |
| CCC(C)NC(=O)CN1CN(c2ccccc2)C2(CCN(C(=O)c3ccc(C(C)(C)C)cc3)CC2)C1=O (centres undefined) | 0 |
| CCOc1ccccc1C1C(C(=O)C(C)(C)C)N2c3ccc(Br)cc3C=CC2C12C(=O)c1ccccc1C2=O (centres undefined) | 17 |
| Cl.N#Cc1ccc(CCNc2nccc(-c3cccc(CN4CCNCC4)c3)n2)cc1 | 5 |
| Cc1nc(C)c(C2CCC(c3ccc(Cl)cc3)CC2)c(O)c1Cl (centres undefined) | 37 |
| Cc1ccc(-c2ccc(NC(=O)N3CCc4cc(Br)c(N5CCN(C)CC5)cc43)cc2)cn1 | 86 |
| Cc1cccc2nc(-c3ccc(-c4cccc(CN5CCN(c6ccncc6)CC5)c4)cc3)[nH]c12.O=C(O)C(F)(F)F | 50 |
| CCCCCCCCCc1c(C)[nH]c2ccccc2c1=O | 0 |
| CCc1c(CCNCCCCCCNCCc2ccc([N+](=O)[O-])cc2)ccc(OC)c1OC.Cl | 35 |
| COc1ccc(-c2ccc(S(=O)(=O)Nc3cc4c(cc3OC(C)C)CCN(C)CC4)cc2)cc1.Cl | 16 |
| Cc1cccc(C(=O)Nc2ccnc(N3CCCN(Cc4cccc(O)c4)CC3)c2)c1.O=C(O)C(F)(F)F | 0 |
| CCCCCCP(=O)(COc1ccc(CCN(CC(O)COc2cccc3[nH]c(C(N)=O)cc23)CC(O)COc2cccc3[nH]c(C(N)=O)cc23)cc1)OCCCC (centres undefined) | 0 |
| O=[N+]([O-])c1ccc2nccnc2c1 | 0 |
| COc1ccc(OC)c(Cc2cnc3nc(N)[nH]c(=O)c3c2C)c1 | 62 |
| Cc1nc(N)nc(N)c1-c1ccc(Cl)c(Cl)c1 [METOPRINE] | 66 |
| NS(=O)(=O)NCCCN1CCN(c2ccccc2)CC1 | 2 |
| COc1cc2nc(N3CCC(C(N)=O)CC3)nc(NCc3ccccc3)c2cc1OC | 23 |

| SMILES | Inhibition [%] |
| --- | --- |
| O=C(Nc1cccnc1)c1cc(-c2cc(Cl)ccc2O)n[nH]1 | 7 |
| O=C(Nc1cccc(CN2CCCN(Cc3ccccc3)CC2)c1)c1ccc(-c2ccccc2)cc1.O=C(O)C(F)(F)F | 45 |
| O=C(NC1CC1)c1cnc(N2CCC(Cc3ccccc3)CC2)c(Cl)c1.O=C(O)C(F)(F)F | 10 |
| CN1CCC(NCc2cccc(-c3ccc(S(=O)(=O)NCc4ccccc4)c(F)c3)c2)CC1.O=C(O)C(F)(F)F | 94 |
| COc1ccc2nc3cc(Cl)ccc3c(NCCN(C)C)c2c1 | 4 |
| Cc1ccc(C(=O)Nc2cccc(CN3CCCN(Cc4ccc(O)cc4)CC3)c2)s1.O=C(O)C(F)(F)F | 17 |
| CCN(CC)CCN(Cc1ccc(-c2ccc(C(F)(F)F)cc2)cc1)C(=O)Cn1cc(Cc2cnn(C)c2)c(=O)nc1/C=C/c1cccc(F)c1F.O=C(O)C(O)C(O)C(=O)O | 11 |
| O=C(Nc1ccc(Cn2ncc(N3CCNCC3)c(Cl)c2=O)cc1)Nc1ccc(-c2ccccc2)cc1.O=C(O)C(F)(F)F | 29 |
| N=C(N)Nc1nc(-c2cccc(NC(=O)NCc3ccc(OC(F)(F)F)cc3)c2)cs1 | 0 |
| CN1CCN(CCNc2c3ccccc3nc3c2ccc2ccccc23)CC1.Cl | 76 |
| Cc1nnc(N2C(=N)SC(=Cc3ccc(-c4ccc(OC(F)(F)F)cc4)o3)C2=O)s1 | 37 |
| CCOC(=O)c1c[nH]c2c(sc3cc(OC)ccc32)c1=O | 0 |
| Cc1cc(-c2ccc(NC(=O)N3CCc4cc(Br)c(N5CCN(C)CC5)cc43)cc2)cc(C)n1 | 29 |
| CC(=O)Nc1ncc(C(=O)Nc2cccc(-c3ccc(-c4nc5cc(C(F)(F)F)ccc5[nH]4)cc3)c2)s1 | 83 |
| COc1ccc(NC(=O)CCNc2ccnc(NCCc3ccc(F)cc3)n2)cc1.O=C(O)C(F)(F)F | 4 |
| O=C(NC1CCCCC1)c1csc(C2CCCN(C(=O)c3ccc(O)c(-c4cccc(C(F)(F)F)c4)c3)C2)n1 (centres undefined) | 8 |
| COc1ccc(Oc2cnc(N)nc2N)c(C(C)C)c1 | 58 |
| Cc1cc(CN2CC[C@H](NC(=O)c3ccc(Cl)c(Cl)c3)C2)ccc1OCCN1CCCC1.O=C(O)C(F)(F)F | 56 |
| O=C(CCn1c2ccccc2c2ccccc21)NN=Cc1ccco1 | 6 |
